# “And” between values parts separate entries of the source, which are not always exact repeats. Equal values may be shown once. Inconclusive results are not listed. A number with no mark means an inactive call. The source made the active and inactive calls. Calls come from the whole dose curve; as a rule, active = well fitted cell-killing curve with a large enough effect in the repeat runs; inconclusive = weak or mixed curves, or effect the other way; inactive = no such curve, though single readings can be large or run the other way.
# Experiment: qHTS assay to identify small molecule agonists of the RXR signaling pathway - cell viability counter screen (AID 1159529); note: nearly all actives have a fitted effect of over 50% in size
# Settings: RXR-alpha-bla HEK293T viability, CellTiter-Glo, 16 h; series mostly up to 76.8 µM; activity change, negative = cytotoxicity: at the top concentration
# Text: National Center for Advancing Translational Sciences [NCATS]
# NIH Chemical Genomics Center [NCGC]
# U.S. Environmental Protection Agency [EPA]
# National Institutes of Environmental Health Sciences [NIEHS]
# National Toxicology Program [NTP]
# U.S. Food and Drug Administration [FDA]
# The Retinoid X receptor (RXR), a nuclear hormone receptor expressed in liver, spleen, placenta, epidermis, central nervous system. These receptors are able to form homo and heterodimers with other nuclear receptors and due to this heterodimerizing ability, RXR functions as master regulators producing diverse physiological effects. Three subtypes of RXR exist; alpha, beta and gamma. Retinoid X receptor alpha (RXR-alpha) has potential roles in metabolic signaling pathways, skin alopecia, dermal cysts, cardiac development, insulin sensitization etc. Therefore screening environmental chemicals on RXR-alpha signaling can be used for the studies focused on such therapeutic applications. For quantification of RXR-alpha ligands signaling, GeneBLAzer RXR alpha-UAS-bla HEK 293T (Life Technologies, Carlsbad, CA) cells containing a beta-lactamase reporter-gene under control of Retinoid X receptor-alpha response element were used to screen Tox21 10K library. The cytotoxicity of the Tox21 compound library against the RXR-alpha HEK 293T cell line was tested in parallel by measuring cell viability using CellTiter-Glo assay (Promega Corporation, Madison, WI) in the same wells.
# Tox21 Assay Protocol Summary:
# RXR-alpha HEK 293T cells were dispensed at 2,000 cells/6 uL of assay medium containing 2% charcoal-stripped FBS using a Multidrop Combi (ThermoFisher Scientific, Waltham, MA) dispenser. The assay was performed in black wall/clear-bottom 1536-well plates (Greiner Bio-One North America Inc. Monroe, NC). Tetraoctyl ammonium bromide was used as a positive control in the cytotoxicity screen. After the assay plates were incubated at 37 C and 5% CO2 for 5 hr, 23 nL of compounds dissolved in DMSO, positive control or DMSO only were transferred to the assay plate by a Pintool station (Kalypsys, San Diego, CA). The assay plates were incubated at 37 C and 5% CO2 for 16 hr. One uL of LiveBLAzer B/G FRET substrate (Life Technologies) was added using a Flying Reagent Dispenser (FRD) (Aurora Discovery, San Diego, CA) and the plates were incubated at room temperature for 2 hr. Fluorescence intensity (405 nm excitation, 460/530 nm emission) was measured using an Envision plate reader (PerkinElmer, Shelton, CT). For cytotoxicity, 4 uL/well of CellTiter-Glo reagent was added into the assay plates using an FRD. After 30 min incubation at room temperature, the luminescence intensity was measured using a ViewLux plate reader (PerkinElmer).
# % is set by controls: 0 for no effect and ±100 for the full control effect; potency is the fitted concentration of half-maximal effect.
Compound,"activity change, negative = cytotoxicity",Potency
CC(C)[C@H](C(=O)OC(C#N)c1cccc(Oc2ccccc2)c1)c1ccc(OC(F)F)cc1 (stereo not given in full),-0.742%,
N#Cc1ccccc1N,3.36%,
C=CC(=O)OCCCCOC(=O)C=C,2.51%,
Cc1ccc(C(=O)Cl)cc1,-10.6%,
Oc1ccc(C2(c3ccc(O)cc3)c3ccccc3-c3ccccc32)cc1,,38.9 µM (active)
O=C1NCN(c2ccccc2)C12CCN(CC1COc3ccccc3O1)CC2 (stereo not given),,6.74 µM (active)
NNC(=O)c1ccccc1,-3.68%,
BrCBr,0.399%,
CN(CCCC(O)c1cccnc1)N=O (stereo not given),14%,
CCc1ccccc1C,0.924%,
CCCSP(=O)(OCC)SCCC,2.02%,
O=C/C(Cl)=C(/Cl)C(=O)O,,inactive
ClC(Cl)=C(Cl)Cl,-0.415%,
S=C(SSC(=S)N1CCCCC1)N1CCCCC1,,0.12 µM (active)
CCOP(=S)(OCC)SCCS(=O)(=O)CC,0.794%,
CN(C)C1CSSSC1,6.65%,
c1ccc2cc3c(cc2c1)-c1cccc2cccc-3c12,-9.2%,
N#CNC#N,4.6%,
ClC1=C(Cl)[C@]2(Cl)[C@@H]3[C@@H](Cl)[C@@H](Cl)C[C@@H]3[C@@]1(Cl)C2(Cl)Cl,3.47%,
Cc1cccc(OP(=O)(Oc2cccc(C)c2)Oc2cccc(C)c2)c1,-9.61%,

Compound,"activity change, negative = cytotoxicity",Potency
Clc1ccc(C(c2ccc(Cl)cc2)C(Cl)(Cl)Cl)cc1,,22 µM (active) and 30.9 µM (active) and 23.9 µM (active)
Oc1ccccc1Br,2.28%,
CCOC(=O)CC(=O)CCl,6.13%,
CC(C)C1CCC(Cc2ccc(Cl)cc2)C1(O)Cn1cncn1 (stereo not given),,54.4 µM (active)
[Cl][Sb]([Cl])[Cl],-0.81%,
Nc1c(Oc2ccccc2)cc(O)c2c1C(=O)c1ccccc1C2=O,-11.9% [at 35.3 µM],
CCC(C)(C)C(=O)OC1=C(c2ccc(Cl)cc2Cl)C(=O)OC12CCCCC2,-13.4%,
Cc1cc(Cl)ccc1O[C@H](C)C(=O)O,-3.97%,
Cc1c(Cl)c(=O)oc2cc(OP(=O)(OCCCl)OCCCl)ccc12,-7.91% [at 35.3 µM],
Oc1c(Cl)c(Cl)cc(Cl)c1Cl,,7.55 µM (active)
OC(Cc1ccccc1Cl)(Cn1cncn1)C1(Cl)CC1 (stereo not given),-2.83%,
CC(C)OS(C)(=O)=O,4.15%,
C=CC(=O)OCC(COC(=O)C=C)(COC(=O)C=C)COC(=O)C=C,,17.4 µM (active)
CC(=[OH+])/C=C(/C)[O-].CC(=[OH+])/C=C(\C)[O-].CC(=[OH+])/C=C(\C)[O-].[Fe],-7.09%,
O=C(Cl)c1ccc(Cl)cc1,0.526%,
[Cl][Sn]([c]1ccccc1)([c]1ccccc1)[c]1ccccc1,,0.585 µM (active)
OC(c1ccc(Cl)cc1)(c1ccc(Cl)cc1)C(Cl)(Cl)Cl,10.5%,
CCOCCOC(C)=O,-0.704%,
C[C@@H]1CC[C@@]2(OC1)O[C@H]1[C@@H](O)[C@H]3[C@@H]4CC[C@H]5C[C@@H](O[C@@H]6O[C@H](CO)[C@H](O[C@@H]7O[C@H](CO)[C@@H](O)[C@H](O[C@@H]8OC[C@@H](O)[C@H](O)[C@H]8O)[C@H]7O[C@@H]7O[C@H](CO)[C@@H](O)[C@H](O[C@@H]8O[C@H](CO)[C@@H](O)[C@H](O)[C@H]8O)[C@H]7O)[C@H](O)[C@H]6O)[C@H](O)C[C@]5(C)[C@H]4CC[C@]3(C)[C@H]1[C@@H]2C,,4.13 µM (active)
N#C/C=C/c1ccccc1,1.64%,
